Test results taken from PubChem BioAssay (Tox21).
Inconclusive results are not listed. Entries that show only a call come without a potency. Active and inactive are the calls of the source. The call rests on the fitted dose curve; in most records, active means well fitted cell-killing curve with a large enough effect in the repeat runs; inconclusive means weak or mixed curves, or effect the other way; inactive means flat fitted curve, though single readings scatter.

assay: cAMP Responsive Elements (CRE) small molecule agonists, cell-based qHTS assay: qHTS cell viability counter screen (AID 2060914); conditions: CRE-bla HEK293T viability, CellTiter-Glo luminescence, 5 h; series mostly up to 92.4 µM; further: nearly all actives have a fitted effect of over 50% in size
Method in brief: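 In the same wells as the reporter read, viability of CRE-bla HEK 293T cells was quantified by CellTiter-Glo luminescence after a 3 h compound exposure.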
Potency means the concentration at half of the fitted maximal effect.

Structure (SMILES) | Potency
COC(=O)CCSCCC(=O)OC | inactive
O=[N+]([O-])c1cc(C2CCCCC2)c(O)c([N+](=O)[O-])c1 | inactive
O=C=Nc1ccc(Cl)c(Cl)c1 | inactive
CCC(C)n1ncn(-c2ccc(N3CCN(c4ccc(OC[C@H]5CO[C@](Cn6cncn6)(c6ccc(Cl)cc6Cl)O5)cc4)CC3)cc2)c1=O (some centres not stated) | inactive
COc1ccccc1OCC(O)CN1CCN(CC(=O)Nc2c(C)cccc2C)CC1 (configuration not stated) | inactive
CCOC(=O)c1ccc(N(C)C)cc1 | inactive
CCCCC(C=O)CC (configuration not stated) | inactive
O=[N+]([O-])c1ccc(O)cc1C(F)(F)F | inactive
C/C(=C1\CCOC(=O)S1)N(C=O)Cc1cnc(C)nc1N | inactive
Cc1cc(C(=O)O)ccc1[N+](=O)[O-] | inactive
CC1=Nc2ccccc2C1(C)C | inactive
CCCCCCCCCCCCCCO | inactive
CCCOc1ccc2nc(NC(=O)OC)[nH]c2c1 | inactive
CC1=CC[C@@]23C[C@@H]1C(C)(C)[C@@H]2CC[C@H]3C | inactive
NC(=NCCCCCCN=C(N)/N=C(\N)Nc1ccc(Cl)cc1)/N=C(\N)Nc1ccc(Cl)cc1 | 48.1 µM (active)
CCc1cc(Cc2cc(CC)cc(C(C)(C)C)c2O)c(O)c(C(C)(C)C)c1 | inactive
CC(C)c1ccc(O)c(C(C)C)c1 | inactive
C[C@]12CC[C@H]3C(=CCc4cc(O)ccc43)[C@@H]1CCC2=O | inactive
CCOCCOCCOCC | inactive
CC1(C)[C@@H]2CC[C@]3(C2)[C@@H]1C(=O)CCC3(C)C | inactive
[O-]/[N+](=N\O)c1ccccc1 | inactive
CC(C)C(=O)OCCc1ccccc1 | inactive
